These results are taken from PubChem BioAssay (NCATS).

Assay [1] can be described thus: BET inhibitor-based combinations targeting novel dependencies in MECOM-rearranged (r) AML: UCSD-AML1 cell line (AID 2202235). Further: nearly all actives have a fitted effect of over 40% in size. A digest of the protocol: (§1)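 Normalized to DMSO and empty-well controls, the luminescence data from CellTiter-Glo after 48 hr drug exposure were fitted across 11 concentrations. Reported metrics are area under the dose-response curve and its Z-transformed form.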

Assay [2] in a line: BET inhibitor-based combinations targeting novel dependencies in MECOM-rearranged (r) AML: AML-191 cell line (AID 2202236; further: nearly all actives have a fitted effect of over 35% in size). The method in brief:
(§2)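 Here, 11-point titrations of each agent were applied to 500 seeded cells and incubated 48 hr; CellTiter-Glo signal, scaled against DMSO and empty wells, was integrated as AUC, then Z-scored within the individual line.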

A short description of assay [3]: BET inhibitor-based combinations targeting novel dependencies in MECOM-rearranged (r) AML: AML-194 cell line (AID 2202237; further: nearly all actives have a fitted effect of over 40% in size). The method in brief: as §2
Assay [4] can be described thus: BET inhibitor-based combinations targeting novel dependencies in MECOM-rearranged (r) AML: HNT-34 cell line (AID 2202234). Further: nearly all actives have a fitted effect of over 35% in size. A digest of the protocol: as §1
Assay [5] is described as follows: BET inhibitor-based combinations targeting novel dependencies in MECOM-rearranged (r) AML: MV-4-11 cell line (AID 2202233). Further: nearly all actives have a fitted effect of over 45% in size. The method in brief: as §1

Results filed as inconclusive are left out. Calls of active or inactive are those of the source. The call rests on the fitted dose curve; in most records, active means well fitted curve in the direction sought with a large enough effect; inconclusive means small, poorly fitted or top-dose-only effect, or another doubt; inactive means no such curve, though single readings can be large; an effect the other way counts as inactive or inconclusive. Non-standard residues stand in square brackets, D forms with d. Residues, ends and D or L forms follow the SMILES beside them. Dip = N[C@H](C(=O)O)C(c1ccccc1)c1ccccc1
Potency means the concentration at half of the fitted maximal effect.

With `CC(C)c1onc(-c2c(Cl)cccc2Cl)c1COc1ccc(/C=C/c2cccc(C(=O)O)c2)c(Cl)c1`, the Potency result in assay [1], in assay [2] and in assay [3] was “inactive” in each case.
Take `NS(=O)(=O)c1ccc(NC(=S)N2CCN(C/C=C/c3ccccc3)CC2)cc1`: the Potency in assay [4] is 18.6 µM (active). Besides, the Potency entry in assay [1] and in assay [3] was “inactive” throughout.
With `Cc1nc(C)c(CN2CCN(C(c3ccc(F)cc3)c3ccc(F)cc3)CC2)nc1C`, the Potency in assay [5] is 18.6 µM (active); in assay [3], 20.9 µM (active).
On to `COc1ccc2c(c1)[C@]1(C[C@H]1c1ccc3c(/C=C/c4ccc(CN5C[C@@H](C)O[C@@H](C)C5)cc4)n[nH]c3c1)C(=O)N2`, for which the Potency in assay [2] was 0.417 µM (active); in assay [3] it was 0.132 µM (active).
Regarding `CN1C(=O)N(c2cc(Cl)cc(Cl)c2)C(=O)[C@]12CN(Cc1cc(C(=O)O)cs1)C[C@H]2c1ccc(C#N)cc1`, the Potency entry in assay [4], in assay [1] and in assay [3] was “inactive” in each case.
Turning to `CNC(=O)c1ccc(N2C(=S)N(c3ccc(C#N)c(C(F)(F)F)c3)C(=O)C2(C)C)cc1F`, in assay [5], the Potency was 18.6 µM (active). Further, the Potency result in assay [1] and in assay [3] was “inactive” throughout.
Regarding `Nc1nccc(-c2c(-c3ccc(F)cc3)ncn2C2CCN(Cc3ccon3)CC2)n1`, in assay [4], the Potency is 8.33 µM (active).
Turning to `CN(C)CCOc1ccc(/C(=C(/CCCl)c2ccccc2)c2ccccc2)cc1`, in assay [1], the Potency entry is “inactive”.
As to `CN1CCN(C(=O)c2ccc(-c3ccc4c(C=O)c(O)ccc4c3)s2)CC1`, the Potency in assay [4] is 16.6 µM (active).
For `COc1cc(OCc2cccc(-c3ccccc3)c2C)cc(OC)c1CN1CCCC[C@H]1C(=O)O`, the Potency result in assay [1] is “inactive”.
As for `Cc1cc(Oc2ccc3nc(COc4ccc(CC5SC(=O)NC5=O)cc4)n(C)c3c2)cc(C)c1N` (centres undefined), the Potency result in assay [4], in assay [1] and in assay [3] was “inactive” throughout.
In the case of `CN(C)CCNC(=O)COc1c2cccc1Cc1cccc(c1OCC(=O)NCCN(C)C)Cc1cccc(c1OCC(=O)NCCN(C)C)Cc1cccc(c1OCC(=O)NCCN(C)C)C2`, the Potency in assay [1] and in assay [2] was 0.428 µM (active) throughout.
As to `CCn1c(=O)c2c(nc(/C=C/c3ccc(OC)c(OC)c3)n2C)n(CC)c1=O`, the Potency entry in assay [4], in assay [1], in assay [2] and in assay [3] was “inactive” in each case.
As for `CCN(CC)C(=O)Cc1csc(NS(=O)(=O)c2cccc(Cl)c2C)n1`, the Potency entry in assay [4], in assay [1] and in assay [3] was “inactive” throughout.
Take `NCCCC[C@H](NC(=O)[C@@H](NC(=O)[C@H](Cc1c[nH]c2ccccc12)NC(=O)[C@H](CCCCN)NC(=O)[C@H](CCCCN)NC(=O)[C@H](Cc1c[nH]c2ccccc12)NC(=O)[C@H](Cc1c[nH]c2ccccc12)NC(=O)[C@H](CCCCN)NC(=O)[C@@H](N)CCCCN)C(c1ccccc1)c1ccccc1)C(N)=O` (H-KKWWKKW[Dip]K-NH2): the Potency entry in assay [1] and in assay [3] was “inactive” throughout.
Turning to `C[C@H](Nc1nc(N[C@H](C)C(F)(F)F)nc(-c2cccc(Cl)n2)n1)C(F)(F)F`, the Potency result in assay [4], in assay [1], in assay [2] and in assay [3] was “inactive” throughout.
`CN[C@@H]1C[C@H]2O[C@@](C)([C@@H]1OC)n1c3ccccc3c3c4c(c5c6ccccc6n2c5c31)C(=O)N[C@H]4O`: the Potency was 0.428 µM (active) in assay [4], 0.135 µM (active) in assay [1], 0.605 µM (active) in assay [2] and 0.382 µM (active) in assay [3].
In the case of `COc1ccc(CC2c3cc(OC)c(OC)cc3CC[N+]2(C)CCC(=O)OCCCCCOC(=O)CC[N+]2(C)CCc3cc(OC)c(OC)cc3C2Cc2ccc(OC)c(OC)c2)cc1OC` (centres undefined), the Potency in assay [5] is 18.6 µM (active). Besides, the Potency result in assay [3] is “inactive”.
Take `O=C(Nc1cnccc1Cl)N1CCN(Cc2ccc3c(c2)OC(F)(F)O3)CC1`: in assay [3], the Potency result was “inactive”.
In the case of `Nc1nc(OC(c2ccc(-c3cccc(F)c3)cc2)C(F)(F)F)cc(-c2ccc(C[C@H](N)C(=O)O)cc2)n1` (some centres undefined), the Potency result in assay [1], in assay [2] and in assay [3] was “inactive” each time.
Regarding `COC(=O)N[C@H](C(=O)N1CCC[C@H]1c1ncc(-c2ccc(-c3ccc(-c4cnc([C@@H]5CCCN5C(=O)[C@@H](NC(=O)OC)C(C)C)[nH]4)cc3)cc2)[nH]1)C(C)C`, in assay [1], the Potency result is “inactive”.
